Experimental data: PubChem BioAssay
Active and inactive are the calls of the source.

Tests used:
[1] = target: Albumin (Bos taurus) (UniProt P02769); assay: compounds binding labelled BSA control protein – biochemical, small-molecule microarray, Alexa647 label, 635/667 nm fluorescence, artefact control for SMM control protein annotation, profiling panel (AID 1118); details: BSA-A647 binding, fluorescence 635 nm, higher = more signal;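 further: score merges 667 nm emission intensity and signal-to-noise per printed compound spot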
Chain of Albumin (Bos taurus) (P02769 whole entry, looked up): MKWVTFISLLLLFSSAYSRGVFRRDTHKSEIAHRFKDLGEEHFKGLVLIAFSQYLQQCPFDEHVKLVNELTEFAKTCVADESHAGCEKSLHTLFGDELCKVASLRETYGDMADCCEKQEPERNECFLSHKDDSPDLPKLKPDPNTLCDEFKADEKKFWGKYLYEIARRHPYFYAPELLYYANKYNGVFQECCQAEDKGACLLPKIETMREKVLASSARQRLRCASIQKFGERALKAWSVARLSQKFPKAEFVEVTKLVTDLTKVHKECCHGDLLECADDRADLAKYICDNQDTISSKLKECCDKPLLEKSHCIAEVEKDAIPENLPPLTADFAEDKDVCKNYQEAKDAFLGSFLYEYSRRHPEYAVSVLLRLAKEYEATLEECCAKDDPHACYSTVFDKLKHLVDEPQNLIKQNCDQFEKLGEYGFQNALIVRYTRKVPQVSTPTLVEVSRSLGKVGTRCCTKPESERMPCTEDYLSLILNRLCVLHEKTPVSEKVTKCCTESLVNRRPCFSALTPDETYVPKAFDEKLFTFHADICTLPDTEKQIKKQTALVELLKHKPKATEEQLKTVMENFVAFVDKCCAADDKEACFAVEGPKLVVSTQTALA

[2] = probe aXIP binding to arrayed compounds – biochemical, NeuroSMM set, 635/667 nm fluorescence, primary screen (AID 1119); details: small-molecule microarray, higher = more signal, called active from +8 up or from −8 down;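 further: probe is the protein aXip251-270 applied at 1 µg/mL to compound-printed slides; binding of probe to printed compounds measured as 667 nm fluorescence plus signal to noise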
[3] = probe aNOTCH3 binding on compound microarray – biochemical, small-molecule microarray, 635/667 nm fluorescence, primary screen (AID 1120); details: higher = more signal;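 further: probe is a biotin-tagged antibody raised against NOTCH3 rather than NOTCH3 protein; score merges spot fluorescence near 667 nm with spot signal to noise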
[4] = probe aNOTCH2 binding on compound microarray – biochemical, small-molecule microarray, 635/667 nm fluorescence, primary screen (AID 1121); details: higher = more signal;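 further: score merges feature fluorescence read at 667 nm with its signal to noise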
[5] = target: Carbonic anhydrase 2 (Homo sapiens) (UniProt P00918); assay: compounds binding carbonic anhydrase 2 – biochemical, small-molecule microarray, Alexa647-labelled CAII, profiling panel (AID 1122); details: CAII-A647 binding fluorescence, higher = more signal
[6] = COS7 lysate on small-molecule microarray, probe aHis, 635 nm (AID 1123); details: COS7 cell lysate, fluorescence, higher = more signal;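 further: z-score combines 667nm fluorescence intensity with signal-to-noise per printed compound spot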
[7] = probe aLAP1 signal on lysate-treated microarray – cell lysate, small-molecule microarray, COS7 lysate, primary screen (AID 1124); details: probe aLAP1, fluorescence, higher = more signal;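 further: lysate comes from COS7 cells expressing LAP1 and is applied at 0.3 µg/mL; score merges spot fluorescence near 667 nm with signal-to-noise over triplicate slides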
[8] = system: Sam68 (KHDRBS1); assay: compounds binding KHDRBS1 protein – biochemical, small-molecule microarray, 635 nm fluorescence, primary screen (AID 1125); details: higher = more signal;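 further: score merges 667 nm channel intensity with signal to noise over triplicate slides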
[9] = system: Chordin-like protein 2 (CHRDL2); assay: compounds binding chordin-like 2 – biochemical, small-molecule microarray, 635 nm fluorescence, primary screen (AID 1126); details: fluorescence 635 nm, higher = more signal;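 further: printed compound slides probed with Chrdl2 protein at 4 µg/mL for 1 h at 4 C; score merges 667 nm emission intensity with signal to noise over three replicate slides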
[10] = target: Concanavalin-A (Canavalia ensiformis) (UniProt P02866); assay: compounds binding concanavalin A lectin – biochemical, small-molecule microarray, Alexa647 label, 635 nm, artefact control for SMM control protein annotation, primary screen (AID 1127); details: ConA-A647 binding fluorescence, higher = more signal;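 further: z combines 667 nm emission intensity with signal-to-noise across three replicate slides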
Chain of Concanavalin-A (Canavalia ensiformis) (P02866 whole entry, looked up): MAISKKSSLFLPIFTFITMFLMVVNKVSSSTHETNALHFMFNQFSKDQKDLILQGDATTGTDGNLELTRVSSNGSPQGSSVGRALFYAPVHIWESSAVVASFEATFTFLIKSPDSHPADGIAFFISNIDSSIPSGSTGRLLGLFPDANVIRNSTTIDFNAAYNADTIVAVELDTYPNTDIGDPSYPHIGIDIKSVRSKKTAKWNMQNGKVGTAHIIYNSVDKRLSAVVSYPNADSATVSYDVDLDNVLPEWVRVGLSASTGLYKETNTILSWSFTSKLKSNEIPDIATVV

[11] = compounds binding Alexa647 anti-His antibody – biochemical, small-molecule microarray, 635 nm fluorescence, artefact control for SMM control protein annotation, primary screen (AID 1128); details: higher = more signal;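 further: score merges feature fluorescence with signal-to-noise for each printed compound spot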
[12] = system: Human papillomavirus type 1a E7 protein (residues 1-88); assay: HPV1a E7 small-molecule binders, primary screen, biochemical, small-molecule microarray, residues 1-88, 635 nm (AID 1129); details: small-molecule microarray binding, fluorescence 635 nm; higher = more signal
[13] = target: Focal adhesion kinase 1 (Homo sapiens) (UniProt Q05397); assay: PTK2 protein binding on printed compound slides – biochemical, small-molecule microarray, 635/667 nm fluorescence, BSA, DTT, primary screen (AID 1130); details: 635 nm fluorescence, higher = more signal;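 further: composite of spot emission at 667 nm and signal to noise over triplicate slides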
Chain of Focal adhesion kinase 1 (Homo sapiens) (Q05397 whole entry, looked up): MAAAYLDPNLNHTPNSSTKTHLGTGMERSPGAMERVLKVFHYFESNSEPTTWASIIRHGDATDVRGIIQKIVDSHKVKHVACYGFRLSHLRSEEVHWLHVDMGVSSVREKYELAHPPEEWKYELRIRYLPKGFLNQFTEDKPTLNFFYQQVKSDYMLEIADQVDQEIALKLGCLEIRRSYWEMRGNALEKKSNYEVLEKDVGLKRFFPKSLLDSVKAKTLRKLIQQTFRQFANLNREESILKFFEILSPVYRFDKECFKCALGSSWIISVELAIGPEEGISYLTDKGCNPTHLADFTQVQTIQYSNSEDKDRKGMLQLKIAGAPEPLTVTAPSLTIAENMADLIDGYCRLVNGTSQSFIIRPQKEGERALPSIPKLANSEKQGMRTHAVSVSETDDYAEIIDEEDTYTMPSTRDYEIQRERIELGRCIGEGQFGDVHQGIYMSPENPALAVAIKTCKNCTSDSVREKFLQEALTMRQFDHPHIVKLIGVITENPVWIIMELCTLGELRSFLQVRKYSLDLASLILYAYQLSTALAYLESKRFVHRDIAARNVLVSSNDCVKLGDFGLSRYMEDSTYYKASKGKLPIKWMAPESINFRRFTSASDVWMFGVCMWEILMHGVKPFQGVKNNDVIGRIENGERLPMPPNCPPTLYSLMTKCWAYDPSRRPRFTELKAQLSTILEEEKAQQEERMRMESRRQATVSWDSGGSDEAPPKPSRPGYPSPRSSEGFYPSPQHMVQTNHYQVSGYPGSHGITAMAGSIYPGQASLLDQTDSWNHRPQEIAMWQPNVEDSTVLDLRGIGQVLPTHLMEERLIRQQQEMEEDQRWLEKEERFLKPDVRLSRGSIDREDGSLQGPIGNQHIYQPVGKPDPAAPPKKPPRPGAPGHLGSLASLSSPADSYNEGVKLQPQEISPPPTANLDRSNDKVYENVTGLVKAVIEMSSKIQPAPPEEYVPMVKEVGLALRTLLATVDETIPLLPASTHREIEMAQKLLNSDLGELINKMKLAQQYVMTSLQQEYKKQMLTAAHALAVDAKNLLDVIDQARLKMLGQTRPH

[14] = system: Fibrinogen (Alexa647-labelled); assay: Alexa647-fibrinogen binding to printed small molecules – biochemical, small-molecule microarray, 635/667 nm fluorescence, artefact control for SMM control-protein annotation, profiling panel (AID 1131); details: fibrinogen-A647 binding fluorescence, higher = more signal;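 further: z-score merges 667 nm fluorescence with per-spot signal-to-noise over triplicate slides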
[15] = target: Follistatin (Homo sapiens) (UniProt P19883); assay: FST protein binding to printed compounds – biochemical, small-molecule microarray, 635/667 nm fluorescence, primary screen (AID 1132); details: 635 nm fluorescence, higher = more signal
Chain of Follistatin (Homo sapiens) (P19883 whole entry, looked up): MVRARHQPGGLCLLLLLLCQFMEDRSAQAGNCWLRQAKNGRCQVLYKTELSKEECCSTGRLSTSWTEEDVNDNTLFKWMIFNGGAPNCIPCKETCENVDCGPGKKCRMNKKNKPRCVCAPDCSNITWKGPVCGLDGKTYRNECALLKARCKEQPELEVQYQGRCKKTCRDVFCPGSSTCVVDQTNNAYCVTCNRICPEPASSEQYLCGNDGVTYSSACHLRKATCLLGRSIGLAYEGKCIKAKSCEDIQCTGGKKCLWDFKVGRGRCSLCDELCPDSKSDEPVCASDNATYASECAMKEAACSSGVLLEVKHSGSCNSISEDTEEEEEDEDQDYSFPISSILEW

[16] = target: Fibroblast growth factor 2 (Homo sapiens) (UniProt P09038); assay: basic fibroblast growth factor binding to printed compounds – biochemical, small-molecule microarray, 635/667 nm fluorescence, primary screen (AID 1133); details: FGF2, fluorescence 635/667, higher = more signal
Chain of Fibroblast growth factor 2 (Homo sapiens) (P09038 whole entry, looked up): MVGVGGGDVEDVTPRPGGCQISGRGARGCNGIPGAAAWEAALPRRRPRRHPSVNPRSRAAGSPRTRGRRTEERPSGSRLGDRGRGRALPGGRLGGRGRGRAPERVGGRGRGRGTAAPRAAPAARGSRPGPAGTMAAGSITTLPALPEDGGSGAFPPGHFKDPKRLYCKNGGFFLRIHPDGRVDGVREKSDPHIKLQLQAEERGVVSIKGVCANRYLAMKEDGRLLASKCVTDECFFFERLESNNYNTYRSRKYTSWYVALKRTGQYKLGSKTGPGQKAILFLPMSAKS

[17] = JC-1 mitochondrial potential readout, lung cancer cells – cell-based, A549, JC-1 fluorescence, basal, 24 h, 100 nL, profiling panel (AID 1138); details: higher = more signal;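 further: A549 lung adenocarcinoma cells under basal conditions with no added stimulus; test concentration not given here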
[18] = system: Lefty1; assay: Lefty1 protein binding to printed compounds – biochemical, small-molecule microarray, 635/667 nm fluorescence, primary screen (AID 1139); details: fluorescence 635/667, higher = more signal
[19] = system: wheat germ agglutinin (Triticum aestivum), Alexa647-labelled; assay: Alexa647-WGA lectin binding to printed small molecules – biochemical, small-molecule microarray, 635/667 nm fluorescence, artefact control for SMM control-protein annotation, profiling panel (AID 1140); details: WGA-A647 binding, 635 nm fluorescence, higher = more signal;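 further: score merges 667 nm feature emission with signal to noise over triplicate slides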
[20] = target: Luciferin 4-monooxygenase (Photinus pyralis) (UniProt P08659); assay: inhibition of purified Photinus pyralis luciferase – biochemical, luminescence, purified enzyme, 2006 set, primary screen (AID 1141); details: purified firefly luciferase, SteadyGlo luminescence, 30 min; higher = more signal, called active from +8 up or from −8 down;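 further: cell-free assay with purified firefly luciferase at 100 ng per well in PBS; test concentration not given here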
Chain of Luciferin 4-monooxygenase (Photinus pyralis) (P08659 whole entry, looked up): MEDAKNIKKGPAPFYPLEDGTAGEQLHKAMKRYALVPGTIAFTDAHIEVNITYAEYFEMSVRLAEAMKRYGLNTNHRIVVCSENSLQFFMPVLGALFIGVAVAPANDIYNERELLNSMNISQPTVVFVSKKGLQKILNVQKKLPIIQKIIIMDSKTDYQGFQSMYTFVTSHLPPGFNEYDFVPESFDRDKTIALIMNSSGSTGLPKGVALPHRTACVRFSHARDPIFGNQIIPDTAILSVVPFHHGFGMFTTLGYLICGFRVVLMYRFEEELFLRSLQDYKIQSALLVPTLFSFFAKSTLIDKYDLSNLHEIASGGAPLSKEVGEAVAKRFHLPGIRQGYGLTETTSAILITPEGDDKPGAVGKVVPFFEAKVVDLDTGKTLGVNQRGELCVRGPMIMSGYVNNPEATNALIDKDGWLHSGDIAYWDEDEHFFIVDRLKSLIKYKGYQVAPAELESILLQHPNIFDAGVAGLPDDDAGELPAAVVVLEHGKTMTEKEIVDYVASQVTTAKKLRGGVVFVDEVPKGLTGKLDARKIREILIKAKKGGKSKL

Row | SMILES | composite z-score [1] | composite Z-score [2] | composite z-score [3] | composite z-score [4] | composite z-score [5] | composite z-score [6] | composite z-score [7] | composite z-score [8] | composite z-score [9] | composite z-score [10] | composite z-score [11] | composite z-score [12] | composite z-score [13] | composite z-score [14] | composite z-score [15] | composite z-score [16] | z-score [17] | composite z-score [18] | composite z-score [19] | z-score [20]
1 | C=C(CCCC)C(=O)CC[C@@H](OC(C)=O)c1ccc(OCCO)cc1 | -0.267 | 3.19 (inactive) | 0.15 | -0.117 | 0.628 | 0.143 | 1.21 | -0.135 | 0.523 | 0.397 | 1.51 | -0.161 | -0.162 | -0.134 | 1.46 | 1.4 | -0.275 | 1.69 | -0.578 | -1.4 (inactive)
2 | COCCOC(=O)N1C(=O)[C@@]2(c3cc(C#CCC(C(=O)OC)C(=O)OC)ccc31)[C@H](C(=O)N1CCc3cc(OC)c(OC)cc3C1)[C@H]1C(=O)O[C@H](c3ccccc3)[C@H](c3ccccc3)N1[C@@H]2c1ccccc1OCCO | 0.329 | -0.331 (inactive) | 0.182 | -0.106 | 0.401 | 0.977 | 0.75 | 1.3 | 0.854 | 1.14 | 0.258 | 1.2 | 0.673 | 0.698 | 1.42 | 1.6 | -1.28 | 1.61 | 0.281 | 0.888 (inactive)
3 | O=C1O[C@@H](c2ccccc2)[C@@H](c2ccccc2)N2[C@@H](c3ccc(OCCO)cc3)[C@]3(C(=O)Nc4ccc(C#CC5=CCCCC5)cc43)[C@@H](C(=O)Nc3nc4ccccc4s3)[C@H]12 | -0.01 | 0.159 (inactive) | 0.674 | -0.42 | 0.303 | 1.14 | -0.142 | 1.28 | 0.163 | 1.07 | 0.22 | 0.525 | -0.0302 | 0.99 | 0.593 | 1.25 | -2.31 | 0.547 | 0.453 | -2.64 (inactive)
4 | COc1cc(Cc2cc3c(c(-c4ccccc4)n2)[Si](C(C)C)(C(C)C)OC3)cc(OC)c1OC | -1.25 | 0.23 (inactive) | -0.0682 | -0.0028 | 0.153 | -0.317 | -0.27 | -1.26 | 0.296 | -0.264 | -0.753 | -1.33 | -0.517 | 0.107 | 0.0972 | 0.542 | 0.489 | -0.194 | 0.712 | -0.111 (inactive)
5 | C=CCNC(=O)[C@H]1[C@@H]2C(=O)O[C@@H](c3ccccc3)[C@@H](c3ccccc3)N2[C@@H](c2ccc(OCCO)cc2)[C@]12C(=O)N(C(=O)OCCOC)c1ccc(C#CCC(C(=O)OC)C(=O)OC)cc12 | 0.738 | 0.245 (inactive) | 0.327 | 0.0654 | 0.702 | 2.67 | 1.44 | 1.16 | 0.6 | 1.12 | 0.302 | 1.2 | 0.227 | 0.94 | 1.27 | 0.252 | -0.933 | 1.27 | 1.26 | -0.515 (inactive)
6 | COc1cccc(C)c1NC(=O)O[C@H]1[C@H](OC(=O)Nc2ccccc2)[C@@H](OC(=O)Nc2ccccc2)[C@@H](OC)O[C@@H]1CO | 0.541 | -0.376 (inactive) | 0.163 | -0.0811 | 0.461 | 2.66 | 0.665 | 1.29 | 0.174 | 1.08 | 1.78 | 1.29 | 0.452 | 1.01 | 1.38 | 0.432 | -1.54 | 0.662 | 1.04 | -0.321 (inactive)
7 | COC(=O)C(CC#Cc1ccc2c(c1)[C@]1(C(=O)N2)[C@H](C(N)=O)[C@H]2C(=O)O[C@H](c3ccccc3)[C@H](c3ccccc3)N2[C@@H]1c1ccccc1OCCO)C(=O)OC | 0.398 | -0.363 (inactive) | -0.248 | -0.124 | 0.434 | 2.34 | 0.782 | 1.13 | -0.0393 | 1.12 | 1.25 | 1.22 | 0.474 | 0.591 | 0.917 | 0.535 | -1.05 | 0.607 | 0.775 | -0.638 (inactive)
8 | [N-]=[N+]=NCc1ccccc1[C@H]1OC(c2ccc(OCCCO)cc2)=N[C@@]1(CCS(=O)(=O)c1ccccc1)C(=O)NCCN1CCOCC1 | 0.888 | 0.516 (inactive) | 0.596 | 0.163 | 0.621 | 2.76 | 0.654 | 1.3 | -0.222 | 0.944 | 1.35 | 1.27 | 0.907 | 1.04 | 0.777 | 0.188 | 0.577 | -0.237 | 0.57 | -3.06 (inactive)
9 | CCOC(=O)C[C@H]1[C@H](OC(=O)c2ccccc2-c2ccccc2)[C@@H](NC(=O)CC(C)C)c2cc(OCCCO)ccc2N1C(=O)c1ccccc1 | 0.079 | 0.305 (inactive) | -0.0406 | -0.0698 | 0.742 | 0.429 | -0.161 | 0.207 | 0.389 | 0.125 | -0.229 | 0.0447 | -0.0647 | 0.24 | 1.01 | 0.583 | -0.154 | 1.01 | -0.0988 | 0.914 (inactive)
